In the library only some 0.24% were active in any assay of this set; here they are far more common.
UbGFP stabilizer = Ubiquitin-GFP Assay; Ubiquitin-GFP reporter cells, proteasome inhibition, GFP fluorescence; response scale: untreated = 0%, 10 µM MG-132 = 100%; Potency, µM (series often up to 45.9 µM), for inactives: top-dose activation (GFP accumulation), actives largely listed as activators; 67,000 tested, under 10 active; active = well fitted activation curve with a large enough effect, not every such curve was filed as active; inconclusive = small, poorly fitted or top-dose-only effect, or another doubt; inactive = no such curve, though single readings can be large or run the other way; also: potency is read from the fitted curve at half-maximal effect
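GFP accumulation read-out: laser plate cytometry counting ubiquitin(G76V)-GFP-expressing U2OS cells after 4 hr compound exposure at 37 °C. Titrations spanned 46 uM to 2.9 nM; 0% = basal, 100% = 10 uM MG-132; concentration-response curves fitted.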
USP2a inhib = qHTS Assay for Inhibitors of Ubiquitin-specific Protease USP2a; AID 927, 2007; Potency, µM (series often up to 38.3 µM), for inactives: top-dose activity change, negative = inhibition, most hits filed as inhibitors; Ubiquitin carboxyl-terminal hydrolase 2 (Homo sapiens), O75604; USP2a enzymatic assay, qHTS inhibition; actives 0.1% (n = 60,000); also: potency is read from the fitted curve at half-maximal effect; nearly all actives have a fitted effect of over 60% in size
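USP2 core (20nM final) preincubated 30 min RT with compound, then Ub-PLA2 20nM and NBD C6-HPC 20uM final added; buffer 20mM Tris-HCl pH 8.0, 2mM CaCl2. Fluorescence Ex 460/Em 535 read at 0 and 2.5 h; normalized to NEM.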
Casp7 inh = qHTS Assay for Allosteric/Competitive Inhibitors of Caspase-7 | P55210 | recombinant caspase-7, Ac-DEVD-AFC fluorescence rate | AID 889, 2007 | Potency, µM (highest dose often 57.5 µM), for inactives: top-dose activity change, negative = inhibition, hits mostly inhibitors | actives 0.02% (n = 75,000); active = well fitted inhibition curve with a large enough effect in the main read-out, with a control signal flat, not every such curve was filed as active; inconclusive = small, poorly fitted or top-dose-only effect, or a change in a side signal; also: potency is read from the fitted curve at half-maximal effect; % of control where 0% means no effect
HBB splice mod = qHTS Assay for Modulators of Hemoglobin Beta Chain Splicing; HBB splicing reporter cell assay, activation; EGFP reporter with mutant IVS2-654 intron; response scale: normalised to 500 nM splice-correcting PNA; Potency, µM (top dose mostly 46.1 µM), inactives show at the highest dose activation, most hits filed as activators; actives 0.06% (n = 65,000); also: potency is read from the fitted curve at half-maximal effect; 0% is about no effect
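HeLa cells stably expressing EGFP interrupted by mutant beta-globin intron 2 (IVS2-654), 500/well in 2% FCS. Treated with compound for 2 days at 37C. Splicing correction scored as total well GFP intensity (488 nm excitation, 500-520 nm emission); 500 nM antisense PNA served as control.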
Casp1 inh = qHTS Assay for Allosteric/Competitive Inhibitors of Caspase-1 | Caspase-1 enzyme, Ac-WEHD-AFC fluorogenic rate | Potency, µM (titrated, usually from 57.5 µM), for the others: at the highest dose activity change, negative = inhibition, hits mostly inhibitors | P29466 | actives 0.03% (n = 75,000);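 also: potency is read from the fitted curve at half-maximal effect; plate controls were vehicle for no effect and no substrate for full effect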
GFP derepression = qHTS Assay for Epigenetic Modulators; actives 0.09% (n = 68,000); Potency, µM (top dose mostly 46.1 µM), for the others: at the highest dose GFP derepression (activation); mouse C127i GFP locus derepression, cytometry, 30 h; also: % of control where 0% means no effect
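Murine C127i mammary cells carrying a silenced, stably integrated CMV-driven GFP reporter were treated with compound for 30 hours at 37 C. After PBS washes, GFP-positive cells were counted by laser-scanning microplate cytometry.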
Active calls of the source: *; ? = inconclusive; · = no result given; [ ] = dose if it differs, or a comment. Unless noted, calls follow the shape of the dose curve; as a rule, active = well fitted curve in the direction sought with a large enough effect; inconclusive = small, poorly fitted or top-dose-only effect, or another doubt; inactive = no such curve, though single readings can be large; an effect the other way counts as inactive or inconclusive.

SMILES	UbGFP stabilizer	USP2a inhib	Casp7 inh	HBB splice mod	Casp1 inh	GFP derepression
C=C1C[C@@]23C[C@]1(O)CC[C@@H]2[C@]12C=C[C@@H](O)[C@@](C)(C(=O)O1)[C@@H]2[C@@H]3C(=O)O	1%	·	·	·	·	-5%[9.22 µM]
CC(C)C1=CC2=CC[C@H]3[C@@](C)(CCC[C@]3(C)C(=O)O)[C@@H]2CC1	-3%	·	·	·	·	2%[9.22 µM]
Oc1c([C@H](Nc2ccccn2)c2ccccc2)ccc2cccnc12	-4%[9.17 µM]	·	1%[11.5 µM]	2%[9.22 µM]	-2%[11.5 µM]	6%[9.22 µM]
C=CCn1c(NC(=O)c2ccccc2)c(C#N)c2nc3ccccc3nc21	-3%	12%	?	25µM*	·	9%
Nc1cccc2c(N)cccc12	·	·	-3%	-1%	-6%	·
Oc1c(C(Nc2ccccn2)c2ccccn2)ccc2cccnc12 (centres undefined)	0%	45%	1%	-1%	-2%	5µM*
Nc1nc2n[nH]nc2c(=O)[nH]1	20%[20.5 µM]	-15%[17.1 µM]	-5%[25.7 µM]	0.79µM*	-16%[25.7 µM]	7%[20.6 µM]
Nc1ccc2c3c(cccc13)CC2	·	·	·	·	·	13µM*
COc1ccc2c(c1)Cc1sc(NC(=O)c3cccs3)nc1-2	-2%	34%	?	-1%	32µM*	2%
O[C@@H]1CC[C@H]2Cc3ccccc3N=C21	6%	·	·	·	·	-5%[9.22 µM]

Screening data as filed in PubChem BioAssay.
